# Source: PubChem BioAssay
# Compounds with a hit are over-represented: about 2.4% of the library has one in this group of screens.
# D2 PAM-1: HTS Assay for Positive Allosteric Modulators of the Human D2 Dopamine Receptor: Primary Screen for Potentiators; D(2) dopamine receptor (Homo sapiens), P14416; HEK293 T-REx D2, calcium flux, EC20 dopamine potentiation; potentiation, % at 10 µM; 0.34% of 340,000 active;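 active means potentiation over 3 SD above the plate norm, cut at about 30% in these data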; further: 0% is about no effect
#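 Primary screen. Calcium kinetics in induced HEK293 T-REx D2 cells: compound pre-addition 180 s, EC20 dopamine, 180 s more.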
# D2 ag-1: HTS Assay for Allosteric Agonists of the Human D2 Dopamine Receptor: Primary Screen for Agonists; HEK293 T-REx D2 cells, calcium flux agonist mode; activation, % at 2 µM; 0.53% of 340,000 active; AID 485358, 2010;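 active means activation over 3 SD above normal in the single-dose calcium agonist read, cut at about 30% in these data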; further: 0% is about no effect
#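 Agonism scored from kinetic calcium signal (1 read/sec, 180 s) following compound pin transfer, after a 10 s baseline. Cells: HEK293 Trex line expressing inducible D2 receptor coupled to calcium, dye-loaded after overnight culture at 30 C.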
# D2 PAM-2: Beta-Arrestin HTS for Positive Allosteric Modulators of the Human D2 Dopamine Receptor: Potentiators; D(2) dopamine receptor (Homo sapiens), P14416; DiscoveRx D2 beta-arrestin cells, luminescence, 90 min; 100% = 57 uM dopamine signal; potentiation, % (no concentration beside the values); 0.23% of 360,000 active; in the data active means potentiation above about 50%; inconclusive means mostly about 30% to 49%
#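 PathHunter beta-arrestin assay in DiscoveRx D2 cells. Compounds were added with an EC20 of dopamine (50 nM final) for 90 min at 37 deg C. Luminescence was read 1 h after detection reagent, with 57 uM dopamine as the EC100 control.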
# D2 ag-2: Beta-Arrestin HTS for Positive Allosteric Modulators of the Human D2 Dopamine Receptor: Agonists. D(2) dopamine receptor (Homo sapiens), P14416. DiscoveRx PathHunter D2 beta-arrestin, luminescence, 90 min; 100% = 57 uM dopamine signal. activation, % (test concentration not listed). 0.084% of 360,000 active. AID 624465, 2012; in the data active means activation above about 40%; inconclusive means between about 15% and that limit
#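 Agonist mode: compounds alone added to overnight-plated D2 PathHunter cells for 90 min at 37 C, with 57 uM final dopamine (EC100) defining full response. Beta-arrestin recruitment detected by chemiluminescent reagent, read after 1 h at ambient temperature.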
# D2 antag: HTS Assay for Allosteric Antagonists of the Human D2 Dopamine Receptor: Primary Screen for Antagonists; 2% of 340,000 active; inhibition, % at 10 µM; D(2) dopamine receptor (Homo sapiens), P14416; HEK293 TREx D2 cells, calcium flux, dopamine EC80; in the data active means inhibition above about 30%; inactive means below that, where a call was filed; further: 0% is about no effect
#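 In this primary screen, negative modulation is detected by tracking calcium flux after an EC80 dopamine challenge in inducible HEK293 T-REx D2 cells preexposed to test compound for 180 s.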
# D3 arrestin ag: qHTS of D3 Dopamine Receptor Agonist: D3 Dopamine Receptor B-arrestin Agonist Confirmatory Assay; shares compounds with D2 ag-1; DiscoveRx D3 beta-arrestin cells, luminescence, 90 min; Potency, µM (titrated, usually from 76.9 µM), for the others: top-dose activation, most hits filed as activators; 4% of 2,300 active; AID 720506, 2013;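 further: potency means the concentration at half of the fitted maximal effect; 100% = dopamine control response; nearly all actives have a fitted effect of over 70% in size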
# Target sequence (P35462 whole entry, looked up): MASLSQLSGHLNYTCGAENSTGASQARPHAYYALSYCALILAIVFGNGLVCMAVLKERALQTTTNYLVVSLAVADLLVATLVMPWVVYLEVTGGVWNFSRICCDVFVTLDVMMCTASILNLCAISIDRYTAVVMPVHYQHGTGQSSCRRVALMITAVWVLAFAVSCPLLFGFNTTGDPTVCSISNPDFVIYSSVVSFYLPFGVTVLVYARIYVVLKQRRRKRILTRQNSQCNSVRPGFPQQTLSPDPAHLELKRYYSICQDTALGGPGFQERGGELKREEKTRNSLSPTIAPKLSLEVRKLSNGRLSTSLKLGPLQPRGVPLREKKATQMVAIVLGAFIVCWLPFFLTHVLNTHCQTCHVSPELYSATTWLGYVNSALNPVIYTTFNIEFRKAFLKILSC
# D2 ag-3: qHTS of D3 Dopamine Receptor Agonist: D2 Dopamine Receptor B-arrestin Agonist Counterscreen; shares compounds with D2 ag-1; DiscoveRx PathHunter D2 beta-arrestin, luminescence, 90 min; response scale: percent relative to full dopamine signal; Potency, µM (titrated, usually from 76.9 µM), for the others: at the top dose activation, hits mostly activators; 5.9% of 2,300 active; AID 720507, 2013; further: potency means the concentration at half of the fitted maximal effect; % of control where 0% means no effect; nearly all actives have a fitted effect of over 70% in size
# An asterisk follows results filed as active; u = inconclusive; x = no result shown; ! = not confirmed by another sample. Unless noted, the call rests on the fitted dose curve; in most records, active means well fitted activation curve with a large enough effect; inconclusive means small, poorly fitted or top-dose-only effect; inactive means flat fitted curve, though single readings scatter.
SMILES,D2 PAM-1,D2 ag-1,D2 PAM-2,D2 ag-2,D2 antag,D3 arrestin ag,D2 ag-3
Cc1ccc(N2CCN(CC(O)COc3ccc([N+](=O)[O-])cc3)CC2)cc1 (centres undefined),-13.6,0.0,-9.2,2.9,10.1,x,x
Cc1[nH]n(-c2ccc(F)cc2)c(=O)c1/C=N/c1sc2c(c1C#N)CCCC2,-13.1,53.1*,-12.7,4.8,10.7,u,14.9%
CCOc1ccc(NC(=O)NCCN2CCN(c3ccccc3F)CC2)cc1,-29.1,77.2*,-8.1,u,78.8*,u,u
CC1CCCCN1Cc1ccc(-c2nnn(CC(=O)NC3CCCCC3)n2)cc1 (centres undefined),-19.2,49.6*,-1.5,-0.7,-14.0,-8.6%,-6.2%
CCOC(=O)N1CCN(C/C(Cl)=C/c2ccccc2)CC1,-21.3,48.7*,2.3,u,7.6,-0.7%,15.7%
CN(Cc1cccs1)C(=O)CCNS(=O)(=O)c1ccc(Br)cc1,5.5,-0.3,1.1,7.1,-24.5,-5.3%,-0.3%
COc1ccc(/C=N/NC(=O)COc2ccc3ccccc3c2)c(C(=O)O)c1OC,12.3,0.6,-1.5,-6.7,7.1,x,x
O=C(O)c1cccc(CN2C(=O)c3ccccc3C2=O)c1,1.8,0.2,-3.9,-3.5,-17.4,x,x
O=[N+]([O-])c1ccc(OCC(O)CN2CCN(c3ccccc3F)CC2)cc1 (centres undefined),-25.8,78.8*,-15.0,u,90.6*,u,u
CCCCC(=O)Nc1cc(C)c(O)c(-c2nc3ncccc3o2)c1,-0.7,-0.7,x,x,x,x,x
Cc1ncoc1C(=O)N1CCCC(N2CCN(c3ccccc3F)CC2)C1 (centres undefined),-11.8,35.9*,-25.7,-3.0,1.1,-14.3%,-1.6%
COc1cc(OC)cc(C(=O)N[C@H](C(=O)Nc2ccccc2N2CCOCC2)C(C)C)c1,-20.3,45.0*,-3.5,-1.5,7.5,-3.0%,-2.9%
COC(=O)c1cc(C(=O)OCC(=O)NC2CCS(=O)(=O)C2)cc([N+](=O)[O-])c1 (centres undefined),-2.6,1.4,4.3,1.6,-3.4,x,x
CN(C(=O)c1ccccc1C(=O)OCC(=O)c1ccc(F)cc1)c1ccccc1,-8.2,0.0,-8.0,-3.1,23.2,-4.4%,0.4%
CCC(=O)N1CCc2cc(S(=O)(=O)NCCC(=O)N3CCc4ccccc4C3)ccc21,10.5,-1.8,3.4,0.2,-10.9,x,x
C[C@@H]1NS(=O)(=O)[C@H]2C[C@@H]3C=C[C@]2(O3)[C@H]1OC(=O)Nc1ccc(C(F)(F)F)cc1[N+](=O)[O-],2.1,0.9,-0.9,-4.2,-5.5,9.3%,2.5%
O=c1oc2c(CN3CCOCC3)c(O)ccc2c2c1CCC2,9.9,0.1,-8.2,-2.6,-2.3,x,x
COc1ccc(-c2cc(C(F)(F)F)nc(SCC(=O)N3CCCCC3)n2)cc1OC,-1.2,-1.1,x,x,x,x,x
CCOC(=O)N1CCC(NCCNC(=O)c2ccccc2)CC1,-13.0,66.0*!,-13.1,7.4,50.7*,-1.9%,7.4%
O=c1cc(CN2CCN(c3ccccn3)CC2)nc2sccn12,-17.4,54.5*,2.4,7.6,12.4,10.3%,21.7%
Cc1ccc(C(=O)N2CCCC(CCC(=O)N3CCN(c4ccccn4)CC3)C2)cc1 (centres undefined),5.4,-0.4,-7.4,-0.9,4.2,x,x
COc1ccc(C2Nc3ccccc3C(=O)N2Cc2ccccc2)cc1CN1CCOCC1 (centres undefined),3.5,0.3,-7.3,-2.9,-3.2,x,x
COc1ccc(-c2c(C#Cc3ccsc3)c3cc(-c4ccc(OC)c(F)c4)ccc3n2C)cc1,3.6,0.7,-7.9,-4.0,1.5,-1.8%,-4.0%
C=C(C)CN1C(=O)C(=O)N(CC(=C)C)C1=O,-12.4,90.0*,-5.4,-4.1,-17.5,-8.3%,-2.6%
CC(C)Oc1ccc(CNC(=O)CN2C(=O)CCn3nc(-c4cn(C)c5ccccc45)cc32)cc1,-3.1,-0.2,x,x,x,x,x
SMILES,D2 PAM-1,D2 ag-1,D2 PAM-2,D2 ag-2,D2 antag,D3 arrestin ag,D2 ag-3
COc1ccccc1NS(=O)(=O)c1cccc(C(=O)NCC(c2ccco2)N2CCCCC2)c1 (centres undefined),4.0,-0.3,-40.5,-1.9,2.4,x,x
COc1cccc(NC(=O)c2ccc3c(c2)CCCC3)c1,-5.9,-0.2,-20.4,-0.2,-4.7,x,x
Cc1ccc(S(=O)(=O)N(Cc2cccnc2)Cc2cc3ccccc3[nH]c2=O)cc1,2.5,0.0,3.9,-2.4,93.9*,-1.5%,1.5%
Cc1cccc(N(CC(=O)NCCSc2ccc(Cl)cc2)S(C)(=O)=O)c1C,7.1,-0.7,x,x,x,x,x
CC(C)CCn1c(Oc2ccccc2F)nc2c1c(=O)n(C)c(=O)n2C,0.8,0.0,x,x,x,x,x
CCOc1ccc(-c2nc(CNC(=O)NC3CCCCC3)c(C)o2)cc1,10.9,0.9,x,x,x,x,x
N#CCC(=O)Nc1ccc(C(=O)NNC(=O)CCN2CCN(c3ccccc3)CC2)cc1,x,x,-0.7,u,x,u,u
c1ccc(N2CCN(Cc3cn4ccccc4n3)CC2)cc1,-18.4,69.5*,-16.3,2.0,36.6*,-9.3%,7.2%
CCOC(=O)c1cccc(NC(=O)c2nn(-c3ccc(OC)cc3)c(=O)c3c2c2ccccc2n3C)c1,1.0,-0.4,x,x,x,x,x
Cc1ccccc1-c1cc(C(=O)NCC2CC2)nn1CC1CC(c2cccc([N+](=O)[O-])c2)=NO1 (centres undefined),-5.4,-1.1,-3.4,0.1,-0.9,-1.0%,-1.2%
c1ccc(CN2CCN(c3ncnc4nc[nH]c34)CC2)cc1,-21.9,81.2*,8.3,9.9,68.3*,2.7%,u
CN(CCOc1ccccc1)Cc1ccccc1,x,x,-10.2,12.4,x,x,x
O=C(CN1CCN(c2ccccn2)CC1)Nc1ccc2ccccc2c1,-15.0,28.1,-13.2,2.7,22.1,-2.2%,18.3%
CC12CCC(C(=O)N(CCCCN3CCN(c4ccccn4)CC3)C1=O)C2(C)C (centres undefined),-20.7,73.0*,57.1*,72.9*,84.4*,u,0.0708µM*
CCOC(=O)c1[nH]ncc1CN1CCCC(C(=O)c2ccc(OC)c(OC)c2)C1 (centres undefined),x,x,-9.5,0.6,x,x,x
